From PubChem BioAssay
In the library only some 10% were active in any assay of this set; here they are far more common.
GLA spleen mod: qHTS Assay for Inhibitors and Activators of Human alpha-Galactosidase From Spleen Homogenate; human spleen homogenate, 4MU-alpha-Gal fluorescence, 40 min; Potency, µM (doses to about 80 µM), without a hit: top-dose activity change, negative = inhibition, usual class: inhibitors; hit rate 0.008% among 240,000; AID 2107, 2009;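 also: potency is read from the fitted curve at half-maximal effect; 0% = enzyme with vehicle and -100% = no enzyme basal signal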
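Inhibition or activation of alpha-galactosidase in human spleen homogenate is scored by 4-MU fluorescence after 40 min at 37C, pH 5.0, with 1 mM substrate. AC50s come from concentration-response fitted to the Hill equation.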
PNC assembly inh: High Content Assay for Compounds that inhibit the Assembly of the Perinucleolar Compartment; activity change (PNC), negative = inhibition, % at 10 µM; PC3M PTB-GFP, PNC prevalence imaging, 16 h; stronger effect = lower value; hit rate 3.1% among 140,000;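 active = readout at or below -70, meaning at least 70% loss of cells showing the perinucleolar compartment, a nuclear body marking cancer cells; inconclusive = readout between -30 and a set limit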;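 also: plate controls were DMSO wells for no effect and camptothecin positive control wells for full effect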
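PC3M cells stably expressing PTB-GFP, 750–1000 cells/well, treated 16 h at 37 °C with compound (23 nl of library stock), in duplicate. After paraformaldehyde fixation and Hoechst stain, imaged at 20x; PNC prevalence scored by image analysis.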
HPGD block: qHTS Assay for Inhibitors of HPGD (15-Hydroxyprostaglandin Dehydrogenase); 15-hydroxyprostaglandin dehydrogenase [NAD(+)] (Homo sapiens), P15428; purified HPGD, NADH fluorescence kinetic, PGE2 substrate; Potency, µM, for the others: at the highest dose activity change, negative = inhibition, most hits filed as inhibitors; hit rate 4.3% among 150,000; active = well fitted inhibition curve with a large enough effect, not every such curve was filed as active; inconclusive = small, poorly fitted or top-dose-only effect, or another doubt; inactive = no such curve, though single readings can be large or run the other way; also: potency is read from the fitted curve at half-maximal effect
Target sequence (P15428 whole entry, looked up): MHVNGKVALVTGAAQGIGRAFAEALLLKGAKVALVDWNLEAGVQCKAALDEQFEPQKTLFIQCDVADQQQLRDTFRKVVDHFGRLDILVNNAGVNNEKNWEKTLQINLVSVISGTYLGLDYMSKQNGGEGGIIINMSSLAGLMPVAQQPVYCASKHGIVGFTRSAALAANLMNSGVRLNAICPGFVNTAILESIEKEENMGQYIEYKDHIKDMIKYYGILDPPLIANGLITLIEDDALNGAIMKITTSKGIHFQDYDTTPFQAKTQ
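20 nM HPGD preincubated 15 min at room temperature with compound in 50 mM Tris-HCl pH 8, 0.01% Tween 20. Started with 1 mM NAD+ and 30 uM prostaglandin E2; NADH fluorescence (360/450 nm) read 5 times over 30-s intervals, last minus first.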
GLA inh pH 4.5: qHTS Assay for Inhibitors of Human alpha-Galactosidase at pH 4.5; purified enzyme, 4-MU-alpha-Gal fluorescence, pH 4.5; activity change, negative = inhibition, % at 105 µM; 230,000 tested, under 10 active; Alpha-galactosidase A (Homo sapiens), P06280; AID 1467, 2008;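 also: 0% = full activity with enzyme and -100% = basal without enzyme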
ALDH1A1 inh: qHTS Assay for Inhibitors of Aldehyde Dehydrogenase 1 (ALDH1A1). Purified ALDH1A1, NADH fluorescence, propionaldehyde substrate. Potency, µM (top dose mostly 75.3 µM), for the others: top-dose activity, negative = inhibition, most hits filed as inhibitors. Aldehyde dehydrogenase 1A1 (Homo sapiens), P00352. AID 1030, 2008. hit rate 7.3% among 220,000; active = well fitted inhibition curve with a large enough effect, not every such curve was filed as active; inconclusive = small, poorly fitted or top-dose-only effect, or another doubt; inactive = no such curve, though single readings can be large or run the other way;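 also: potency is read from the fitted curve at half-maximal effect; plate controls were no enzyme wells and a reference inhibitor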
12-hLO inh: qHTS Assay for Inhibitors of 12-hLO (12-human lipoxygenase). Potency, µM (series often up to 57.1 µM), for inactives: top-dose activity change, negative = inhibition, most hits filed as inhibitors. AID 1452, 2008. hit rate 0.12% among 150,000. purified 12-hLO, xylenol orange hydroperoxide absorbance. Polyunsaturated fatty acid lipoxygenase ALOX12 (Homo sapiens), P18054; also: potency is read from the fitted curve at half-maximal effect; nearly all actives have a fitted effect of over 55% in size
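Purified human 12hLO (150 nM final) was preincubated with compounds for 15 min at room temperature in 25 mM Hepes pH 7.0, 0.01% Triton X-100, then reacted with 40 uM arachidonic acid for 30 min. Hydroperoxide was detected with ferrous iron/xylenol orange.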
Starred values were filed as active, the others as inactive; ? = inconclusive; nt = no result shown; [ ] = dose if it differs, or a comment. Unless noted, calls follow the shape of the dose curve; as a rule, active = well fitted curve in the direction sought with a large enough effect; inconclusive = small, poorly fitted or top-dose-only effect, or another doubt; inactive = no such curve, though single readings can be large; an effect the other way counts as inactive or inconclusive. Unless noted, % is scaled to controls: 0 for no effect and ±100 for the full control effect.

SMILES | GLA spleen mod | PNC assembly inh | HPGD block | GLA inh pH 4.5 | ALDH1A1 inh | 12-hLO inh
COCCNC(=O)COc1ccc(C)cc1C | 1% | -23 | 14µM* | 2 | -14% | 2%
N#C/C(=C\c1cccc([N+](=O)[O-])c1)c1nnc2n1CCCCC2 | 20% | 32 | 32µM* | 5 | 20µM* | -4%
COc1cccc(Nc2ncc3ncc(=O)n(CCc4ccccc4)c3n2)c1 | 4% | nt | nt | nt | 9% | nt
Cc1ccccc1C(=O)NC1CCN(CC(=O)Nc2ccc3c(c2)OCCO3)CC1 | 7% | nt | nt | 5 | 3% | nt
O=C(Nc1ccccc1)[C@@H]1[C@@H]2C(=O)N(c3ccc(F)cc3)C(=O)[C@@H]2[C@H]2C=CC=NN21 | -6% | nt | nt | -7 | ? | nt
COC(=O)C1CCN(S(=O)(=O)c2ccc(NC(C)=O)cc2)CC1 | 5% | -28 | 1% | -9 | 6% | 1%
COc1ccccc1N1CCN(C(C)C(=O)Nc2ccc(S(=O)(=O)N3CCOCC3)cc2)CC1 (centres undefined) | -4% | nt | nt | -3 | -8% | nt
Cc1cc(=O)oc2cc(OCC(=O)NCCc3nc4ccccc4[nH]3)ccc12 | 17% | -87* | ? | -4 | ? | 19%
COc1ccc(NS(=O)(=O)c2ccc3oc4ccccc4c3c2)cn1 | 4% | -14 | 22µM* | -17 | 8.9µM* | -14%
Cc1cc(Nc2cccc(Cl)c2)nc(NCc2ccccc2)n1 | 3% | -94* | -8% | -7 | 4% | -10%
Fc1ccc(NC(=S)NNc2ncc(C(F)(F)F)cc2Cl)c(F)c1 | -3% | nt | nt | -3 | 4.5µM* | nt
c1ccc2oc(C3=NNC(=NC4CC4)SC3)cc2c1 | 2% | 83 | ? | -17 | 28µM* | -21%
CN1CCN(CC2(O)CCN(S(=O)(=O)c3ccc(Cl)cc3)CC2)CC1 | 0% | nt | nt | 0 | 11% | nt
O=C(CNC(c1ccccc1)c1ccccc1)Nc1cc([N+](=O)[O-])ccc1Cl | 7% | -12 | -29% | 13 | 7.1µM* | 2%
COc1cccc(-n2c(COc3ccccc3C)nnc2SCC(=O)O)c1 | -8% | ? | -25% | 8 | 0% | -2%
COc1ccccc1CNS(=O)(=O)c1c(C)[nH]c(=O)[nH]c1=O | 2% | 13 | 0% | 2 | 8% | 7%
CC1(C)CC=C(O[Si](C)(c2ccccc2)c2ccccc2)CC1 | 3% | nt | -1% | -7 | 4% | nt
Cc1cccc(CSC(=N)N)c1 | 8% | -115* | nt | 0 | 8% | 2%
CCOC(=O)/C(=N/Nc1ccccc1)Sc1nnnn1-c1ccc(C)cc1 | -4% | ? | -14% | -5 | 7.1µM* | 0%
Cc1cc([N+](=O)[O-])nn1CCCC(=O)Nc1sc2c(c1C(N)=O)CCC(C)C2 (centres undefined) | 3% | -13 | 16µM* | 4 | ? | -1%
CCOC(=O)c1csc(NC(=O)CSc2nnnn2-c2ccc3c(c2)OCCO3)n1 | 7% | -88* | -8% | 4 | 4% | -1%
Cc1c(NS(=O)(=O)c2ccc3c(c2)OCCO3)cccc1-c1nc2cccnc2s1 | 7% | ? | -27% | -5 | 16µM* | -4%
CCOC(=O)/C(C#N)=C/c1ccc(OCC(=O)Nc2ccc(C)c(C)c2)c(OC)c1 | 0% | -22 | ? | 12 | ? | -2%
COC(=O)C/C=C\[C@@H](C)[C@@H](/C=N\OC[C@@H](O)[C@H]1O[C@H]2OC(C)(C)O[C@H]2[C@@H]1O)NS(=O)(=O)c1ccc(C)cc1 | 5%[17.5 µM] | nt | nt | nt | -3%[13.5 µM] | nt
